# B1: unnamed (peptide)
# chain: WTQRRGPLVVYAEDN
# B2: unnamed (peptide)
# chain: TKPTPPPKPSHLKPK
# B3: unnamed (peptide)
# chain: NRARYLPQNPDIIAG
# Biological target: CaNbp2
# Assay: SPOT peptide array binding signal intensity (averaged, normalized) (arbitrary units (background-subtracted, floor 0; scale differs between SH3 domains)); higher = stronger binding of the SH3 domain to the peptide
# How it was run: (§1)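 Spot intensities were captured after detection with anti-GST antibody, an HRP-linked anti-mouse secondary and luminol, and quantified with Genespotter. The probes were GST-fused SH3 domains from four yeast species, produced in E. coli BL21(DE3), purified on glutathione Sepharose and incubated at 10 μg/ml overnight at 4°C on cellulose-bound synthetic 15-mer peptides with cysteines replaced by serines. Binding signal is the normalized, background-subtracted spot intensity averaged over replicates, and its arbitrary units differ between domains.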
row,Binder,SPOT peptide array binding signal intensity
1,B1,44.5
2,B2,≤ 0
3,B3,59

# Biological target: CaRvs167
# Assay: as above
# How it was run: as §1
row,Binder,SPOT peptide array binding signal intensity
1,B1,12.2
2,B2,4
3,B3,4.17

# Biological target: CaRvs167-3
# Assay: as above
# How it was run: as §1
row,Binder,SPOT peptide array binding signal intensity
1,B1,3.5
2,B2,6
3,B3,1.75

# Biological target: CaSho1
# Assay: as above
# How it was run: as §1
row,Binder,SPOT peptide array binding signal intensity
1,B1,32
2,B2,44.5
3,B3,17.5

# Biological target: CaSla1-D1-D2
# Assay: as above
# How it was run: as §1
row,Binder,SPOT peptide array binding signal intensity
1,B1,≤ 0
2,B2,9.5
3,B3,≤ 0

# Biological target: CaSla1-D3
# Assay: as above
# How it was run: as §1
row,Binder,SPOT peptide array binding signal intensity
1,B1,0.25
2,B2,0.5
3,B3,≤ 0

# Biological target: ScAbp1
# Assay: as above
# How it was run: as §1
row,Binder,SPOT peptide array binding signal intensity
1,B1,1
2,B2,1010
3,B3,7.5

# Biological target: ScBbc1
# Assay: as above
# How it was run: as §1
row,Binder,SPOT peptide array binding signal intensity
1,B1,≤ 0
2,B2,≤ 0
3,B3,≤ 0

# Biological target: ScBem1-D1
# Assay: as above
# How it was run: as §1
row,Binder,SPOT peptide array binding signal intensity
1,B1,11.5
2,B2,1.5
3,B3,7

# Biological target: ScBzz1-D1
# Assay: as above
# How it was run: as §1
row,Binder,SPOT peptide array binding signal intensity
1,B1,28
2,B2,4
3,B3,7

# Biological target: ScBzz1-D2
# Assay: as above
# How it was run: as §1
row,Binder,SPOT peptide array binding signal intensity
1,B1,58
2,B2,59.5
3,B3,≤ 0

# Biological target: ScCyk3
# Assay: as above
# How it was run: as §1
row,Binder,SPOT peptide array binding signal intensity
1,B1,10
2,B2,≤ 0
3,B3,3

# Biological target: ScFus1
# Assay: as above
# How it was run: as §1
row,Binder,SPOT peptide array binding signal intensity
1,B1,28.5
2,B2,7.5
3,B3,≤ 0

# Biological target: ScHof1
# Assay: as above
# How it was run: as §1
row,Binder,SPOT peptide array binding signal intensity
1,B1,0.5
2,B2,2
3,B3,1.5

# Biological target: ScHse1
# Assay: as above
# How it was run: as §1
row,Binder,SPOT peptide array binding signal intensity
1,B1,140
2,B2,4
3,B3,647

# Biological target: ScLsb1
# Assay: as above
# How it was run: as §1
row,Binder,SPOT peptide array binding signal intensity
1,B1,3.5
2,B2,0.5
3,B3,1.5

# Biological target: ScLsb2
# Assay: as above
# How it was run: as §1
row,Binder,SPOT peptide array binding signal intensity
1,B1,≤ 0
2,B2,≤ 0
3,B3,≤ 0

# Biological target: ScLsb3
# Assay: as above
# How it was run: as §1
row,Binder,SPOT peptide array binding signal intensity
1,B1,5
2,B2,1800
3,B3,58

# Biological target: ScLsb4
# Assay: as above
# How it was run: as §1
row,Binder,SPOT peptide array binding signal intensity
1,B1,≤ 0
2,B2,≤ 0
3,B3,≤ 0

# Biological target: ScMyo3
# Assay: as above
# How it was run: as §1
row,Binder,SPOT peptide array binding signal intensity
1,B1,16
2,B2,0.5
3,B3,≤ 0

# Biological target: ScMyo5
# Assay: as above
# How it was run: as §1
row,Binder,SPOT peptide array binding signal intensity
1,B1,9
2,B2,≤ 0
3,B3,9.25

# Biological target: ScNbp2
# Assay: as above
# How it was run: as §1
row,Binder,SPOT peptide array binding signal intensity
1,B1,1.5
2,B2,13
3,B3,≤ 0

# Biological target: ScPex13
# Assay: as above
# How it was run: as §1
row,Binder,SPOT peptide array binding signal intensity
1,B1,1
2,B2,981
3,B3,2.75

# Biological target: ScRvs167
# Assay: as above
# How it was run: as §1
row,Binder,SPOT peptide array binding signal intensity
1,B1,20.8
2,B2,4.17
3,B3,5.83

# Biological target: ScSho1
# Assay: as above
# How it was run: as §1
row,Binder,SPOT peptide array binding signal intensity
1,B1,≤ 0
2,B2,1320
3,B3,87.5

# Biological target: ScSla1-D1-D2
# Assay: as above
# How it was run: as §1
row,Binder,SPOT peptide array binding signal intensity
1,B1,≤ 0
2,B2,11
3,B3,≤ 0

# Biological target: ScSla1-D3
# Assay: as above
# How it was run: as §1
row,Binder,SPOT peptide array binding signal intensity
1,B1,9
2,B2,1.75
3,B3,≤ 0

# Biological target: SpAbp1-D1
# Assay: as above
# How it was run: as §1
row,Binder,SPOT peptide array binding signal intensity
1,B1,6
2,B2,481
3,B3,≤ 0

# Biological target: SpBbc1
# Assay: as above
# How it was run: as §1
row,Binder,SPOT peptide array binding signal intensity
1,B1,2.75
2,B2,0.5
3,B3,≤ 0

# Biological target: SpBzz1-D1
# Assay: as above
# How it was run: as §1
row,Binder,SPOT peptide array binding signal intensity
1,B1,458
2,B2,344
3,B3,31.5

# Biological target: SpBzz1-D2
# Assay: as above
# How it was run: as §1
row,Binder,SPOT peptide array binding signal intensity
1,B1,≤ 0
2,B2,≤ 0
3,B3,0.75

# Biological target: SpCyk3
# Assay: as above
# How it was run: as §1
row,Binder,SPOT peptide array binding signal intensity
1,B1,7
2,B2,≤ 0
3,B3,≤ 0

# Biological target: SpHof1
# Assay: as above
# How it was run: as §1
row,Binder,SPOT peptide array binding signal intensity
1,B1,29.5
2,B2,2
3,B3,32.8

# Biological target: SpHof1-2
# Assay: as above
# How it was run: as §1
row,Binder,SPOT peptide array binding signal intensity
1,B1,22.5
2,B2,≤ 0
3,B3,13

# Biological target: SpHof1-3
# Assay: as above
# How it was run: as §1
row,Binder,SPOT peptide array binding signal intensity
1,B1,23
2,B2,64
3,B3,251

# Biological target: SpHse1
# Assay: as above
# How it was run: as §1
row,Binder,SPOT peptide array binding signal intensity
1,B1,66.2
2,B2,9.25
3,B3,204

# Biological target: SpLsb1
# Assay: as above
# How it was run: as §1
row,Binder,SPOT peptide array binding signal intensity
1,B1,≤ 0
2,B2,251
3,B3,2

# Biological target: SpLsb4
# Assay: as above
# How it was run: as §1
row,Binder,SPOT peptide array binding signal intensity
1,B1,31
2,B2,43.5
3,B3,38

# Biological target: SpMyo1
# Assay: as above
# How it was run: as §1
row,Binder,SPOT peptide array binding signal intensity
1,B1,16
2,B2,≤ 0
3,B3,7

# Biological target: SpNbp2
# Assay: as above
# How it was run: as §1
row,Binder,SPOT peptide array binding signal intensity
1,B1,2
2,B2,2.5
3,B3,3

# Biological target: SpPex13
# Assay: as above
# How it was run: as §1
row,Binder,SPOT peptide array binding signal intensity
1,B1,19
2,B2,7
3,B3,1

# Biological target: SpRvs167
# Assay: as above
# How it was run: as §1
row,Binder,SPOT peptide array binding signal intensity
1,B1,16
2,B2,142
3,B3,5.67

# Biological target: SpSla1-D1-D2
# Assay: as above
# How it was run: as §1
row,Binder,SPOT peptide array binding signal intensity
1,B1,3
2,B2,≤ 0
3,B3,≤ 0

# Biological target: SpSla1-D3
# Assay: as above
# How it was run: as §1
row,Binder,SPOT peptide array binding signal intensity
1,B1,6
2,B2,2.5
3,B3,≤ 0

# Biological target: AgAbp1
# Assay: as above
# How it was run: as §1
row,Binder,SPOT peptide array binding signal intensity
1,B2,784
2,B3,≤ 0

# Biological target: AgBbc1
# Assay: as above
# How it was run: as §1
row,Binder,SPOT peptide array binding signal intensity
1,B2,125
2,B3,≤ 0

# Biological target: AgBem1-D1
# Assay: as above
# How it was run: as §1
row,Binder,SPOT peptide array binding signal intensity
1,B2,≤ 0
2,B3,≤ 0

# Biological target: AgBzz1-D1
# Assay: as above
# How it was run: as §1
row,Binder,SPOT peptide array binding signal intensity
1,B2,150
2,B3,9

# Biological target: AgBzz1-D2
# Assay: as above
# How it was run: as §1
row,Binder,SPOT peptide array binding signal intensity
1,B2,13
2,B3,19

# Biological target: AgCyk3
# Assay: as above
# How it was run: as §1
row,Binder,SPOT peptide array binding signal intensity
1,B2,0.5
2,B3,≤ 0

# Biological target: AgFus1
# Assay: as above
# How it was run: as §1
row,Binder,SPOT peptide array binding signal intensity
1,B2,≤ 0
2,B3,8

# Biological target: AgHof1
# Assay: as above
# How it was run: as §1
row,Binder,SPOT peptide array binding signal intensity
1,B2,3.5
2,B3,3.5

# Biological target: AgHse1
# Assay: as above
# How it was run: as §1
row,Binder,SPOT peptide array binding signal intensity
1,B2,18
2,B3,85

# Biological target: AgLsb1
# Assay: as above
# How it was run: as §1
row,Binder,SPOT peptide array binding signal intensity
1,B2,0.5
2,B3,1

# Biological target: AgLsb4
# Assay: as above
# How it was run: as §1
row,Binder,SPOT peptide array binding signal intensity
1,B2,≤ 0
2,B3,7

# Biological target: AgMyo5
# Assay: as above
# How it was run: as §1
row,Binder,SPOT peptide array binding signal intensity
1,B2,≤ 0
2,B3,0.5

# Biological target: AgNbp2
# Assay: as above
# How it was run: as §1
row,Binder,SPOT peptide array binding signal intensity
1,B2,≤ 0
2,B3,≤ 0

# Biological target: AgRvs167
# Assay: as above
# How it was run: as §1
row,Binder,SPOT peptide array binding signal intensity
1,B2,2.67
2,B3,0.5

# Biological target: AgSho1
# Assay: as above
# How it was run: as §1
row,Binder,SPOT peptide array binding signal intensity
1,B2,72
2,B3,1

# Biological target: AgSla1-D1-D2
# Assay: as above
# How it was run: as §1
row,Binder,SPOT peptide array binding signal intensity
1,B2,≤ 0
2,B3,2

# Biological target: AgSla1-D3
# Assay: as above
# How it was run: as §1
row,Binder,SPOT peptide array binding signal intensity
1,B2,≤ 0
2,B3,3.25

# Biological target: CaAbp1-D1
# Assay: as above
# How it was run: as §1
row,Binder,SPOT peptide array binding signal intensity
1,B2,655
2,B3,≤ 0

# Biological target: CaAbp1-D2
# Assay: as above
# How it was run: as §1
row,Binder,SPOT peptide array binding signal intensity
1,B2,1210
2,B3,≤ 0

# Biological target: CaBbc1
# Assay: as above
# How it was run: as §1
row,Binder,SPOT peptide array binding signal intensity
1,B2,159
2,B3,≤ 0

# Biological target: CaBem1-D1
# Assay: as above
# How it was run: as §1
row,Binder,SPOT peptide array binding signal intensity
1,B2,≤ 0
2,B3,≤ 0

# Biological target: CaBzz1-D1
# Assay: as above
# How it was run: as §1
row,Binder,SPOT peptide array binding signal intensity
1,B2,1030
2,B3,58

# Biological target: CaBzz1-D2
# Assay: as above
# How it was run: as §1
row,Binder,SPOT peptide array binding signal intensity
1,B2,357
2,B3,26.5

# Biological target: CaCyk3
# Assay: as above
# How it was run: as §1
row,Binder,SPOT peptide array binding signal intensity
1,B2,≤ 0
2,B3,≤ 0

# Biological target: CaFus1
# Assay: as above
# How it was run: as §1
row,Binder,SPOT peptide array binding signal intensity
1,B2,≤ 0
2,B3,29

# Biological target: CaHof1
# Assay: as above
# How it was run: as §1
row,Binder,SPOT peptide array binding signal intensity
1,B2,1.5
2,B3,≤ 0

# Biological target: CaHse1
# Assay: as above
# How it was run: as §1
row,Binder,SPOT peptide array binding signal intensity
1,B2,5.75
2,B3,13.8

# Biological target: CaLsb1
# Assay: as above
# How it was run: as §1
row,Binder,SPOT peptide array binding signal intensity
1,B2,0.5
2,B3,1

# Biological target: CaLsb4
# Assay: as above
# How it was run: as §1
row,Binder,SPOT peptide array binding signal intensity
1,B2,≤ 0
2,B3,4

# Biological target: CaMyo5
# Assay: as above
# How it was run: as §1
row,Binder,SPOT peptide array binding signal intensity
1,B2,1
2,B3,4.25

# — the supplement of paper PMC4466140
